# Assay results published in PubChem BioAssay AID1159580 (chemical genetic matrix, 2015).
# Several values for one entry are separate records, joined by “and”; a condition that tells them apart may be missing. Equal values may be shown once. In all, about 5,500 compounds went through this assay and about 2,000 (36%) were called active. Another 18% or so got no clear call; they are omitted. The list shows a part of the results. Unmarked numbers belong to inactive results. No stated cut-off is given here; in the data, active means normalized growth mostly below about 0.91 (no sharp cut-off); inconclusive means no clear call, values can overlap the other calls; inactive means mostly above about 0.92.
# Assay: chemical genetic growth profiling, strain panel (AID 1159580);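 further: tested at 20 µM; growth read once vehicle control cultures reached saturation at 30 °C; 1 = growth at the plate median or of vehicle wells; lower values mean less growth of the strain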
# Settings: S. cerevisiae deletion strains, growth OD
smiles,measurement,setting,value
C=CC(C1=CC(=O)C(OC)=CC1=O)c1ccc(OC)cc1 (stereo unspecified),normalized growth,"locus YAL013W, strain DEP1, hits give low values",0.956
same,normalized growth,"locus YAL021C, strain ccr4, hits give low values",0.873 (active)
same,normalized growth,"locus YAL026C, strain drs2, hits give low values",0.765 (active)
same,normalized growth,"locus YAL030W, strain snc1, hits give low values",0.893 (active)
same,normalized growth,"locus YBL061C, strain skt5, hits give low values",0.872 (active)
same,normalized growth,"locus YBR009C, strain hhf1, hits give low values",0.661 (active)
same,normalized growth,"locus YBR021W, strain FUR4, hits give low values",0.957
same,normalized growth,"locus YBR023C, strain chs3, hits give low values",0.853 (active)
same,normalized growth,"locus YBR171W, strain sec66, hits give low values",0.983
same,normalized growth,"locus YBR229C, strain ROT2, hits give low values",0.968
same,normalized growth,"locus YBR231C, strain swc5, hits give low values",0.854 (active)
same,normalized growth,"locus YBR279W, strain paf1, hits give low values",0.883 (active)
same,normalized growth,"locus YCL011C, strain gbp2, hits give low values",0.857 (active)
same,normalized growth,"locus YCL016C, strain dcc1, hits give low values",0.81 (active)
same,normalized growth,"locus YCL029C, strain bik1, hits give low values",0.917
same,normalized growth,"locus YCL061C, strain MRC1, hits give low values",0.981
same,normalized growth,"locus YCL069W, strain vba3, hits give low values",0.911 (active)
same,normalized growth,"locus YCR088W, strain abp1, hits give low values",0.983
same,normalized growth,"locus YDL005C, strain med2, hits give low values",1.01
same,normalized growth,"locus YDL035C, strain GPR1, hits give low values",0.896
same,normalized growth,"locus YDL040C, strain nat1, hits give low values",0.975
same,normalized growth,"locus YDL074C, strain BRE1, hits give low values",0.827
same,normalized growth,"locus YDL101C, strain DUN1, hits give low values",0.939
same,normalized growth,"locus YDL134C, strain PPH21, hits give low values",0.961
same,normalized growth,"locus YDL185W, strain tfp1, hits give low values",0.976
same,normalized growth,"locus YDL192W, strain arf1, hits give low values",0.871 (active)
same,normalized growth,"locus YDR001C, strain nth1, hits give low values",0.982
same,normalized growth,"locus YDR069C, strain doa4, hits give low values",0.889 (active)
same,normalized growth,"locus YDR101C, strain arx1, hits give low values",0.906 (active)
same,normalized growth,"locus YDR137W, strain rgp1, hits give low values",0.596 (active)
same,normalized growth,"locus YDR150W, strain NUM1, hits give low values",0.985
same,normalized growth,"locus YDR159W, strain sac3, hits give low values",0.813 (active)
same,normalized growth,"locus YDR162C, strain NBP2, hits give low values",0.801 (active)
same,normalized growth,"locus YDR195W, strain ref2",1.16 [resistant] (active)
same,normalized growth,"locus YDR297W, strain sur2, hits give low values",0.934
same,normalized growth,"locus YDR318W, strain mcm21, hits give low values",0.843 (active)
same,normalized growth,"locus YDR334W, strain swr1, hits give low values",0.918
same,normalized growth,"locus YDR335W, strain msn5, hits give low values",0.94
same,normalized growth,"locus YDR388W, hits give low values",0.601 (active)
same,normalized growth,"locus YDR392W, strain spt3, hits give low values",0.23 (active)
same,normalized growth,"locus YDR502C, strain sam2, hits give low values",0.893 (active)
same,normalized growth,"locus YEL003W, strain gim4, hits give low values",0.803 (active)
same,normalized growth,"locus YEL037C, strain rad23, hits give low values",0.946
same,normalized growth,"locus YEL061C, strain CIN8 (second series), hits give low values",0.876 (active)
same,normalized growth,"locus YEL061C, strain CIN8, hits give low values",0.982
same,normalized growth,"locus YER015W, strain faa2, hits give low values",0.906 (active)
same,normalized growth,"locus YER016W, strain bim1, hits give low values",0.912 (active)
same,normalized growth,"locus YER110C, hits give low values",0.905
same,normalized growth,"locus YER111C, strain swi4, hits give low values",0.984
same,normalized growth,"locus YER155C, strain BEM2 (second series), hits give low values",0.476 (active)
same,normalized growth,"locus YER155C, strain BEM2, hits give low values",0.973
same,normalized growth,"locus YER167W, strain BCK2, hits give low values",0.829 (active)
same,normalized growth,"locus YFR010W, strain ubp6, hits give low values",0.887 (active)
same,normalized growth,"locus YGL078C, strain dbp3, hits give low values",0.978
same,normalized growth,"locus YGL086W, strain mad1, hits give low values",0.87 (active)
same,normalized growth,"locus YGL167C, strain pmr1, hits give low values",0.978
same,normalized growth,"locus YGL173C, strain kem1, hits give low values",0.853 (active)
same,normalized growth,"locus YGL227W, strain vid30, hits give low values",0.993
same,normalized growth,"locus YGL240W, strain doc1, hits give low values",0.743 (active)
same,normalized growth,"locus YGL248W, strain PDE1, hits give low values",0.948
same,normalized growth,"locus YGL253W, strain hxk2, hits give low values",0.813 (active)
same,normalized growth,"locus YGR078C, strain PAC10, hits give low values",0.875
same,normalized growth,"locus YGR135W, strain pre9, hits give low values",0.856 (active)
same,normalized growth,"locus YGR229C, strain SMI1, hits give low values",0.812
same,normalized growth,"locus YGR252W, strain gcn5, hits give low values",0.77
same,normalized growth,"locus YHR013C, strain ard1, hits give low values",0.6 (active)
same,normalized growth,"locus YHR027C, strain rpn1, hits give low values",0.948
same,normalized growth,"locus YHR030C, strain SLT2, hits give low values",0.957 and 1
same,normalized growth,"locus YHR079C, strain IRE1 (second series), hits give low values",0.893 (active)
same,normalized growth,"locus YHR079C, strain IRE1, hits give low values",1.03
same,normalized growth,"locus YHR094C, strain hxt1, hits give low values",0.947
same,normalized growth,"locus YHR129C, strain ARP1, hits give low values",0.939
same,normalized growth,"locus YHR142W, strain chs7, hits give low values",0.637 (active)
same,normalized growth,"locus YHR200W, strain rpn10, hits give low values",0.907 (active)
same,normalized growth,"locus YIL066C, strain RNR3, hits give low values",0.879
same,normalized growth,"locus YIL073C, strain SPO22, hits give low values",0.929
same,normalized growth,"locus YIL125W, strain kgd1, hits give low values",0.952
same,normalized growth,"locus YIR030C, strain dcg1, hits give low values",0.882 (active)
same,normalized growth,"locus YJL092W, strain hpr5, hits give low values",0.948
same,normalized growth,"locus YJL095W, strain BCK1 (second series), hits give low values",0.809 (active)
same,normalized growth,"locus YJL095W, strain BCK1, hits give low values",0.894 and 1.04
same,normalized growth,"locus YJL115W, strain asf1, hits give low values",0.973
same,normalized growth,"locus YJL129C, strain trk1, hits give low values",0.868 (active)
same,normalized growth,"locus YJL134W, strain LCB3, hits give low values",0.967
same,normalized growth,"locus YJL154C, strain vps35, hits give low values",0.96
same,normalized growth,"locus YJL164C, strain tpk1, hits give low values",0.759 (active)
same,normalized growth,"locus YJL166W, strain qcr8, hits give low values",0.588 (active)
same,normalized growth,"locus YJL168C, strain set2, hits give low values",0.947
same,normalized growth,"locus YJL187C, strain SWE1 (second series), hits give low values",0.933
same,normalized growth,"locus YJL187C, strain SWE1, hits give low values",0.841 (active)
same,normalized growth,"locus YJR043C, strain POL32, hits give low values",0.832 (active)
